PubChem BioAssay (NCI)
About 83,000 compounds went through this panel and 20% of them were active in at least one assay; those are over-represented in the sample as a whole.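 Values shown are percent growth following 48 h exposure of cells in 96-well plates to a single concentration of compound; below 10 was considered active.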 Values without a mark were called inactive. Calls of active or inactive are those of the source.

system: DU-145 prostate; test: NCI-60 one-dose screen, 48 h (100 = growth as untreated, 0 = no growth, -100 = all killed); conditions: 10 µM unless noted

Structure (SMILES) | growth
CCN(CC)c1nc(SCC(=O)Nc2nc3ccc(C)cc3s2)nc(-c2ccccc2)c1C#N | 101%
Cn1cc(-c2csc(-c3cccc(F)c3)n2)c2cccnc21 | -62.7% [100 µM] (active)
CCN1CCN(c2cc(C)nc(NCc3cc(Nc4ccnc5cc(Cl)ccc45)ccc3F)n2)CC1 | 50.7%
CSc1n(Cc2ccc3ccccc3c2)c(C)c[n+]1Cc1ccc2ccccc2c1 | -12.8% (active)
NC(=N\N=C/c1cccc([N+](=O)[O-])c1)/C(N)=N\N=C/c1cccc([N+](=O)[O-])c1 | 58.1%
COc1ccc(-c2csc(C3=C(O)CN(C(C)C)C3=N)n2)cc1OC | 108%
COc1ccc(-c2ccc3c(c2)sc2nc(-c4ccc(F)cc4)cn23)cc1 | 60.3%
Cc1ccc(S(=O)(=O)NCC[C@@H]2C[C@H]2c2cc3ccccc3s2)cc1 | 101%
Cc1cccc(NC(=O)CSc2nc3ccccc3[nH]2)c1 | 107%
C[n+]1cc2cc(C(N)=O)[nH]c3c(=N)c(Cl)c(N)c1c23 | 69.7%
CCN(CC)CCCNc1ccc(Nc2ccc(OC)cc2)cc1 | 90.7%
O=C1C=C[C@]2(C[C@@H](c3cccc(C(F)(F)F)c3)O[C@@H](c3cccc(C(F)(F)F)c3)O2)O1 | 28.7%
Cc1nc2c(c(N3CCCc4ccccc43)n1)CCC2 | -8.95% (active)
Cc1cc(Cl)nc(NCc2cc(Nc3ccnc4cc(Cl)ccc34)ccc2F)n1 | 52.3%
COc1ccc(NC(=O)CSc2nnc(-c3cc(-c4ccc(S(N)(=O)=O)cc4)nc4ccccc34)n2-c2ccccc2)cc1 | 96.6%
